Measurements reported in PubChem BioAssay AID1347404 (Pan Lab, Icahn School of Medicine at Mount Sinai, 2020).
Among all 140,000 compounds or so, about 860 (0.61%) were called active. The sample holds actives, similar compounds and a random draw of the others, so the mix is not that of the screen. No stated cut-off is given here; in the data, active means inhibition above about 25%; inactive means the rest.

The compounds below were run against E3 ubiquitin-protein ligase RBX1 (Homo sapiens) + Cullin-1 (Homo sapiens) (UniProt P62877+Q13616) (assay: blocks human RBX1-Cullin-1 di-ubiquitin formation (AID 1347404)). Details: in vitro K48 di-Ub FRET, acceptor:donor ratio, 45 min; at 10 µM; active compounds read high.
E3 ubiquitin-protein ligase RBX1 (Homo sapiens) + Cullin-1 (Homo sapiens), sequence (P62877 whole entry, looked up): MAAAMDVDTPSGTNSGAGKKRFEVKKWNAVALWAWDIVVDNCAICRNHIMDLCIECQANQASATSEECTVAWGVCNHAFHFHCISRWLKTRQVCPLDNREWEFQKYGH
E3 ubiquitin-protein ligase RBX1 (Homo sapiens) + Cullin-1 (Homo sapiens), sequence (Q13616 whole entry, looked up): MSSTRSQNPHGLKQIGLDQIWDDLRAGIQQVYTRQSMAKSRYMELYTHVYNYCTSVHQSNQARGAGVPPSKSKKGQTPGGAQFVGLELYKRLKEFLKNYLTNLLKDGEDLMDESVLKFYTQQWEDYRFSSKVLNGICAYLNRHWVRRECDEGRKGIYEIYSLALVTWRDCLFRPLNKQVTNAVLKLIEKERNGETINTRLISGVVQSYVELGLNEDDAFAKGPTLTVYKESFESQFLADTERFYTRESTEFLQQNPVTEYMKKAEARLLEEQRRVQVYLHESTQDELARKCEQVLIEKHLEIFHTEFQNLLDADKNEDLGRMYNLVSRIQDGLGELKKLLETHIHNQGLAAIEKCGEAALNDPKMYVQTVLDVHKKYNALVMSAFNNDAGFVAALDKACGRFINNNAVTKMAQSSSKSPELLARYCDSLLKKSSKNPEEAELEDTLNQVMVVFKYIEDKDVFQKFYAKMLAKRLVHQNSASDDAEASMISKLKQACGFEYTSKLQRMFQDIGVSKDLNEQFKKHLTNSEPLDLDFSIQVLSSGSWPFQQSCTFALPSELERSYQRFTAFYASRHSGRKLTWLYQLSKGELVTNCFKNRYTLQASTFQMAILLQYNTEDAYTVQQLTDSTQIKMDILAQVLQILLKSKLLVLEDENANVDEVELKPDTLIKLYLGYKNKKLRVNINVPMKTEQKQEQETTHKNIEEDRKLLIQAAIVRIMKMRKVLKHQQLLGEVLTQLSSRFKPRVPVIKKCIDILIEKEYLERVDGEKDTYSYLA

inhibition, inactive:
CN(C)c1ccc(/C=C2\SC(=N)N(c3nccs3)C2=O)cc1 -5.77%, COc1cccc(C(=O)NC2(C(F)(F)F)C(=O)N=C3C2C(=O)NC(=O)N3c2ccc(C)cc2)c1 (configuration not stated) -7.22%, O=C(COC(=O)c1cc(Cl)c(Cl)cc1C(=O)OCC(=O)c1ccccc1)c1ccccc1 7.68%, COCCN(CC1CCN(Cc2ccccc2F)CC1)C(=O)CCCN1CCCCC1=O 14.5%, Cc1nn(-c2ccccc2)c(Cl)c1C1c2c(n[nH]c2-c2ccccc2)OC(=N)C1C#N (configuration not stated) -6.2%, N#CC1C(=N)OC2=C(C(=O)CCC2)C1c1ccsc1 (configuration not stated) 6.79%, COc1cccc(OC)c1C(=O)Oc1ccc(Br)cc1Br 3.84%, COc1ccc(-c2cc(-c3ccc(C)cc3)nc3sc(C(=O)Nc4ccc(C)cc4C)c(N)c23)cc1OC 7.9%, O=C([C@@H]1C[C@H]1c1ccccc1)N1CCOc2ccc(CN3CCN(c4ncccn4)CC3)cc2C1 -2.65%, CN(C)/C=C/c1c(C#N)c(=O)oc2ccccc12 9.69%, CCC(C)C(=O)Nc1ccc(I)cc1 (configuration not stated) 3.94%, CC1=Nc2nnnn2C(c2ccc(Br)cc2)C1C(=O)Nc1ccccc1 (configuration not stated) 0.6%, O=[N+]([O-])c1ccccc1/C=N/Nc1nc2c(s1)CCCC2 -4.02%, COCCNC(=O)C1CCN(c2nc(C)c3cc(C)c(C)cc3n2)CC1 -4.41%, Cc1c(/C=N/NC(=O)CSc2nc3ccccc3s2)c2ccccc2n1C 5.36%, C#CCOc1ccc(/C=C2\SC(=S)N(c3cccc(C(=O)O)c3)C2=O)cc1OC -1.21%, CC(O)c1cn(C2CCN(c3nc4ccccc4s3)CC2)nn1 (configuration not stated) 4.88%, Clc1cccc(N2N=C(c3cccs3)CC2c2ccccc2)c1 (configuration not stated) -9.66%, CC(=O)Nc1ccc(OC(=O)c2cccc(C)c2)cc1 -0.55%, Clc1ccc(COn2nnc3ccccc32)cc1Cl -0.0969%, COC(=O)Nc1ccc(S(=O)(=O)N2CCn3c4c(c5cc(C)ccc53)CCCC42)cc1 (configuration not stated) -2.9%, CCOc1ccc(/C=C2\C(=O)NN(c3ccc(Cl)c(Cl)c3)C2=O)cc1OCC 1.02%, COc1cc(/C=C(/C)[N+](=O)[O-])c2c(c1Br)CCCO2 -18%, CCN1CCN(c2nc(-c3ccc(OC)cc3)cc(=O)[nH]2)CC1 5.84%, COc1ccc(OC)c(/C=C/C(=O)c2ccc(OC)c(OC)c2)c1 -2.06%, CCN(CC)C(=O)c1sc(NC(=O)C(Sc2ccccc2)c2ccccc2)c(C#N)c1C (configuration not stated) 2.76%, Cc1ccc(CCC(=O)NCc2ccc(Cl)cc2)cc1 -2.97%, Cc1ccccc1OC(C)C(=O)Nc1nccs1 (configuration not stated) 0.702%, COc1cccc(-c2nn3c(-c4cccc(C(F)(F)F)c4)nnc3s2)c1 -4.15%, COc1cc(C(=O)N/N=C(/C)c2cccnc2)cc(OC)c1OC -15.1%, O=C(/C=C/c1ccc([N+](=O)[O-])o1)c1ccco1 -10.2%, COCC(=O)N1CCCC(C(=O)c2cccc(C(F)(F)F)c2)C1 (configuration not stated) 11%, Cc1ccc(-c2csc(NNC(=O)c3ccccc3)n2)cc1 -5.78%, CN1C(=O)C(C(=NCc2ccccc2)c2nn[nH]n2)C(=O)c2ccccc21 (configuration not stated) 2.67%, CCOc1cc(Br)c(Br)c(C=Nc2cccc(NC(=O)c3ccc(Cl)cc3Cl)c2)c1O 13.5%, CCOc1cc(/C=C2/SC(=O)N(C(C)C)C2=O)ccc1O -0.43%, CC(C)C1=NN2C(=N)/C(=C/c3cccc(OCc4ccc(F)cc4)c3)C(=O)N=C2S1 -4.78%, CNCC#CCOc1ccccc1C(C)(C)C -2.15%, O=C(NCN1CCN(CNC(=O)c2cccnc2)CC1)c1cccnc1 -0.31%, c1ccc2c(Sc3ncnc4sc5c(c34)CCCC5)c[nH]c2c1 0.643%, Cc1ccc(Cl)cc1N1CCN(C(=O)C23CC4CC(CC(C4)C2)C3)CC1 -7.78%, Cc1c(CN2CCc3[nH]nc(-c4cccc(F)c4)c3C2)cnn1C 8.08%, O=c1cc(Cl)c2ccccc2o1 -4.6%, COc1ccc(/C=C/C(=O)c2cc3ccccc3oc2=O)c(OC)c1 -5.94%, COc1ccc2c(c1)CCCN2Cn1nc(COc2ccc(C3CCCCC3)cc2)n(C)c1=S 0.371%, COc1ccc(-c2n[nH]c(=O)c3ccccc23)cc1 0.605%, O=C(NC1CCCN(CCc2ccccc2)C1)c1cccc(N2CCOCC2)c1 (configuration not stated) 5.73%, Cc1cccc(-n2c(C)c(C)n3c4c(=O)n(CCCO)c(=O)n(C)c4nc23)c1 -0.432%, O=C(NC(=S)N1CCCC1)c1ccc(Br)o1 4.57%, CCN(Cc1nccn1C)C(=O)c1ccc(N(C)CC2CCCCN2C)nc1 (configuration not stated) -0.562%, CCN(CC1CCCN(CCc2cccc(OC)c2)C1)C1CCN(C(C)=O)CC1 (configuration not stated) -12.6%, Cc1ccccc1Cn1cc(C(=O)N2CCN(C3CCCC3)CC2)nn1 14.7%, COc1ccc2c(c1)OC(C)CN(Cc1ccc3cccnc3c1)C2 (configuration not stated) 1.92%, Cc1ccc2nc(CNC(=O)Cn3nnnc3CN3CCC(C)CC3)cn2c1 -3.66%, CCOC(=O)C1(CCOC)CCN(Cc2ccc(C#CCCO)cc2)CC1 -1.32%, CCCNC(=O)c1nnn(-c2ccc(C)cc2)c1C 2.76%, CCOC(=O)C1=C(C)N=c2s/c(=C\c3cccnc3)c(=O)n2C1c1ccc(OC)c(Br)c1 (configuration not stated) -5.43%, COCCCN1C(=O)CC(CC(=O)N2CCN(C)C(c3ccccc3)C2)(c2ccccc2OC)C1=O (configuration not stated) 9.56%, CCN1C(=O)C(=Cc2ccc(-c3ccccc3)o2)C(=O)N(CC)C1=S -2.58%, CCCCc1nnc(SCC2=Nc3ccc(F)cc3C(=O)C2)n1C -6.52%, O=C(c1ccc2c(c1)C1C=CCC1C(c1ccccc1)N2)N1CCOCC1 (configuration not stated) -11.2%, CCOC(=O)c1cnc2c(C)cc(Cl)cc2c1N1CCN(Cc2ccccc2)CC1 -3.19%, CC(=O)Nc1cc(C)ccc1[N+](=O)[O-] -2.27%, Cc1[nH]nc2c1C(c1cccc(OCc3ccccc3Cl)c1)C(C#N)C(=N)O2 (configuration not stated) -9.52%, Cc1ccc(N2C(=O)c3ccccc3NC2c2ccc(OCc3ccccc3)cc2)cc1 (configuration not stated) 8.59%, CCN(CC)C(=O)CSc1nc2sc3c(c2c(=O)n1C)CCC3 1.01%, COC(=O)c1ccc2c(c1)C1C=CCC1C(c1cccc([N+](=O)[O-])c1)N2 (configuration not stated) 5.03%, Cc1ccc(C)c(-n2nnc(C(=O)Nc3ccc(N4CCN(C)CC4)cc3)c2C)c1 12.2%, CC(C)(C)NS(=O)(=O)Cc1ccc(Cl)cc1Cl 7.68%, Cc1cc2nc(N3CCC(C(=O)NC45CC6CC(CC(C6)C4)C5)CC3)nc(C)c2cc1C 17.1%, Cc1noc(C)c1C(=O)Nc1ccc(C(F)(F)F)cc1 1.67%

inhibition, active:
N#CC1C(=N)OC2=C(CCC/C2=C/c2ccoc2)C1c1ccoc1 (configuration not stated) 50.6%, CCN=C1CC=C(Br)C=C(C(=O)/C=C/c2ccccc2OC)C1=O 101%, O=C(O)c1cccc(N2N=C(c3ccc4c5c(cccc35)C(=O)N(c3ccccc3)C4=O)CC2c2ccccc2)c1 (configuration not stated) 44.6%, N#CC1=C2c3ccccc3CCC2C(c2ccco2)=NC1=O (configuration not stated) 42%, O=C(C[n+]1c2ccccc2n2nc3c(cc21)c1cccc2cccc3c21)Nc1nc2ccccc2[nH]1 93.1%, CCOc1cc(/C=C2/C(=O)NN(c3ccc(CC)cc3)C2=O)c(Br)c(Br)c1O 54.1%
